The source of these data is PubChem BioAssay (NCATS).

The structures appear in SMILES notation. Inconclusive results are not listed. Calls of active or inactive are those of the source. Calls come from the whole dose curve.

The experiment can be described thus: S16 Schwann cell PMP22 intronic element beta-lactamase assay (AID 624044). Note: nearly all actives have a fitted effect of over 15% in size. The following applies: S16 rat Schwann cells, PMP22 element beta-lactamase FRET, 24 h; ratio activity, negative = inhibition: at 38.3 µM (top of the series) unless noted. An excerpt: Description: Charcot-Marie-Tooth-Association [CMTA] National Center for Advancing Translational Sciences [NCATS] Charcot-Marie-Tooth (CMT) disease was first characterized by Jean-Martin Charcot and Pierre Marie in France and, independently, by Howard Henry Tooth in England in 1886. CMT is one of the most common inherited neurological diseases, affecting approximately 1 in 2,500 Americans. […] The most prevalent type of CMT is known as CMT1A and caused by a duplication of the PMP22 gene which leads to over-expression of this protein. PMP22 is a glycosylated intrinsic membrane protein accounting for 2-5% of the myelin protein content, and its over-expression results in demyelination and subsequently axonal loss. A pair of cellular transcription-based assays was developed in the S16 rat Schwann cell lines (Hai, M., et al., 2002) stably transfected with orthogonal reporters - firefly luciferase (Fluc) and beta-lactamase (beta-Lac) - whose expression is driven by an intronic regulatory element of the PMP22 gene (Jones, E.A., et al., 2011) to recapitulate endogenous expression of PMP22. The current assay employs Blac as a reporter of PMP22 expression. A comprehensive library of approved drugs, the NCGC Pharmaceutical Collection (Huang, R., et al., 2011), was screened in the cross-validating platform of the orthogonal reporter assays to identify drug modulators inhibitory towards PMP22 expression. A set of counter-screens was devised to address non-specific activity of the library. An ATP-dependent CellTiter-Glo assay (developed by Promega Corp) was utilized to control cell viability. In addition, biochemical Fluc enzyme assay was performed to assess direct inhibition of the Fluc enzymatic activity. References Hai, M., Muja, N., DeVries, G.H., Quarles, R.H. and Patel, P.I. Comparative analysis of Schwann cell lines as model systems for myelin gene transcription studies. J Neurosci Res, 2002. 69(4): pp 497-508 Huang, R., Southall, N., Wang, Y., Yasgar A., Shinn P., Jadhav, A. , Nguyen, D.-T. and Austin, C.P., The NCGC pharmaceutical collection: a comprehensive resource of clinically approved drugs enabling repurposing and chemical genomics. Sci Transl Med, 2011. 3(80): p. 80ps16.
S16 Schwann cell PMP22 intronic element beta-lactamase assay The beta-Lac-expressing S16 cells were seeded in black clear-bottom 1536 well plates at between 500-750 cells/6uL in DMEM medium containing 10% FBS, w/o phenol red. After overnight incubation at 37 degree Celsius/5% C02, 23 nL of compounds or DMSO were delivered to each well using a pin tool, followed by 24h-incubation at 37 degree Celsius/5% C02. Then one microl of LiveBLAzer FRET B/G detection mix (Invitrogen) was added to each well. An EnVision plate reader (PerkinElmer) was used to detect the dual beta-Lac output composed of fluorescence at 460nm for beta-Lac expression and FRET at 535nm for cell viability. The % signal at 535 nm was scaled to a full range of DMSO and zero and then normalized using the maximum response observed in the screen as 100% activity. The % signal at 460nm was normalized to the average readings of potassium clavulanate (a positive control) - treated cells relative to DMSO-treated cells (0% Activity). The concentration-effect curves were then classified based on curve quality (r2), response magnitude and degree of measured activity.
For `CCCCCCCCCCCC(=O)N(CCO)CCO`, the ratio activity, negative = inhibition is 0% (inactive).
For the compound `O=C(O)COc1ccc(CCNS(=O)(=O)c2ccccc2)s1`, the ratio activity, negative = inhibition was -0.95% (inactive).
In the case of `CNC(=O)OCc1cccc(COC(=O)NC)n1`, the ratio activity, negative = inhibition was -18.3% (inactive).
To `CCN(CC)C(=O)c1cccnc1` belongs 2.08% (inactive); to `O=C(CCCN1CCC(C(=O)c2ccc(F)cc2)CC1)c1ccc(F)cc1`, -12.9% (inactive).
To `Cc1nc(NS(=O)(=O)c2ccc(N)cc2)nc(C)c1Br` belongs 0.0634% (inactive); to `CS(=O)(=O)OCC(O)C(O)COS(C)(=O)=O` (stereo not given), 2.66% (inactive); to `O=P(O)(O)OC[C@H](O)CO`, 2.95% (inactive).
To `CCCCC(CC)CCC(CC(C)C)OS(=O)(=O)O` (stereo not given) belongs 0% (inactive); to `CC(C)(CO)[C@@H](O)C(=O)NCCC(=O)NCCSSCCNC(=O)CCNC(=O)[C@H](O)C(C)(C)CO`, 2.37% (inactive); to `O=C(O)/C=C/C(=O)Nc1ccc(S(=O)(=O)Nc2nccs2)cc1`, 1.33% (inactive).
As for `CN1CCC(OC(=O)C(Oc2ccc(Cl)cc2)Oc2ccc(Cl)cc2)CC1`, the ratio activity, negative = inhibition was 2.81% (inactive).
In the case of `CC(=O)Nc1c(I)c(C(=O)O)c(I)c(N(C)C(C)=O)c1I` it was 11.6% (inactive); in that of `CN(CCO)CC(O)Cn1cnc2c1c(=O)n(C)c(=O)n2C` (stereo not given) (tested in a mixture with another compound), 1.27% (inactive); in that of `CO`, 1.83% (inactive).
In the case of `C=CC(C)(O)CC/C=C(\C)CCC=C(C)C` (stereo not given) it was -13.1% (active); in that of `ClC(Cl)Cl`, 4.84% (inactive); in that of `NC(=S)NS(=O)(=O)c1ccc(N)cc1`, -12.7% (active).
To `CN1C(C(=O)Nc2ccccn2)C(=O)c2sc(Cl)cc2S1(=O)=O` (stereo not given) belongs 6.16% (inactive); to `CN(Cc1ccccc1)Cc1ccccc1`, 0.417% (inactive).
In the case of `CC/C=C\C/C=C\C/C=C\C/C=C\C/C=C\C/C=C\CCC(=O)O`, the ratio activity, negative = inhibition is 0.57% (inactive).
In the case of `C[C@]12CCC(=O)C[C@@H]1CC[C@@H]1[C@@H]2CC[C@]2(C)C=CC[C@@H]12` it was 4.94% (inactive); in that of `Cn1c(=O)c2c(ncn2CCOC(=O)C(C)(C)Oc2ccc(Cl)cc2)n(C)c1=O`, -5.21% (inactive).
Take `S=C1SCN(Cc2ccccc2)CN1Cc1ccccc1`: the ratio activity, negative = inhibition was -11.2% (inactive).
To `CS(=O)(=O)c1ccc([C@@H](O)[C@@H](COC(=O)CN)NC(=O)C(Cl)Cl)cc1` belongs 3.99% (inactive).
To `C=CC[C@@H]1/C=C(\C)C[C@H](C)C[C@H](OC)[C@H]2O[C@@](O)(C(=O)C(=O)N3CCCC[C@H]3C(=O)O[C@H](/C(C)=C/[C@@H]3CC[C@@H](O)[C@H](OC)C3)[C@H](C)[C@@H](O)CC1=O)[C@H](C)C[C@@H]2OC` belongs -24.4% (inactive); to `COc1ccc(C(=O)c2ccc(C)cc2)c(O)c1`, 6.33% (inactive); to `Cc1cccc(Nc2ncccc2C(=O)O)c1C`, 6.34% (inactive).
As for `CC[C@H]1OC(=O)[C@H](C)[C@@H](O[C@H]2C[C@@](C)(OC)[C@@H](O)[C@H](C)O2)[C@H](C)[C@@H](O[C@@H]2O[C@H](C)C[C@H](N(C)C)[C@H]2O)[C@](C)(O)C[C@@H](C)CN(C)[C@H](C)[C@@H](O)[C@]1(C)O`, the ratio activity, negative = inhibition is -5.31% (inactive).
In the case of `CC/C=C\C/C=C\C/C=C\C/C=C\C/C=C\CCCC(=O)O` it was 1.33% (inactive); in that of `NC(=O)CC[C@@H]1NC(=O)[C@H](Cc2ccccc2)NC(=O)[C@H](Cc2ccc(O)cc2)NC(=O)[C@@H](N)CSSC[C@@H](C(=O)N2CCC[C@H]2C(=O)N[C@@H](CCCN=C(N)N)C(=O)NCC(N)=O)NC(=O)[C@H](CC(N)=O)NC1=O`, -1.23% (inactive); in that of `NCCN`, -0.354% (inactive).
In the case of `CSCCC(N)C(=O)O` (stereo not given) it was 5.55% (inactive).
To `CCN(CC)CCOC(=O)c1cccnc1` belongs 2.66% (inactive); to `FC(F)(F)COCC(F)(F)F`, -0.887% (inactive).
Regarding `Cc1ncc[nH]1`, the ratio activity, negative = inhibition was -0.768% (inactive).
To `COc1ccc(/C=C/C(=O)O)cc1` belongs 1.76% (inactive); to `O=C(c1cc2ccccc2o1)N1CCN(Cc2ccccc2)CC1`, 2.34% (inactive); to `COC1=C(OC)C(=O)C(C/C=C(\C)CC/C=C(\C)CC/C=C(\C)CC/C=C(\C)CC/C=C(\C)CC/C=C(\C)CC/C=C(\C)CC/C=C(\C)CC/C=C(\C)CCC=C(C)C)=C(C)C1=O`, 0.236% (inactive).
As for `O=C1c2ccccc2C(=O)c2c1ccc(O)c2O`, the ratio activity, negative = inhibition is 0.767% (inactive).
